Screens deposited in PubChem BioAssay by National Center for Advancing Translational Sciences (NCATS).
Luc counter – Kinase-Glo luciferase inhibition (counter-screen); Potency, µM (doses to about 38.3 µM), for inactives: at the top dose activity change, negative = inhibition, usual class: inhibitors; hit rate 0.28% among 200,000; AID 1379; Kinase-Glo luciferase, ATP luminescence, 8 min; Q27757; also: % is scaled to controls: 0 for no effect and ±100 for the full control effect; nearly all actives have a fitted effect of over 60% in size
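Substrate mix (final 50 mM imidazole pH 7.2, 50 mM KCl, 7 mM MgCl2, 10 uM ATP, 0.01% Tween 20, 0.05% BSA) plus pin-tool compound, then Kinase-Glo detection mix; 8 min ambient, luminescence read.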
SMN2 splice up – increases expression of the SMN2 splice variant; hit rate 2.8% among 210,000; Potency, µM (highest dose often 46.1 µM), inactives show at the top dose activity change, positive = activation, actives largely listed as activators; AID 1458; HEK293 SMN2-luciferase splicing reporter, luminescence, 30-36 h; also: % of control where 0% means no effect; nearly all actives have a fitted effect of over 55% in size
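qHTS luciferase splicing reporter: luminescence rises when SMN2 exon 7 is included in transfected HEK293 cells. Compound exposure lasted 30-36 h at 37C, with 4.5 mM final sodium butyrate as control, followed by a ONE-Glo read.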
NPC1 promoter act – NPC1 promoter activation; hit rate 2.4% among 320,000; AID 485313; Potency, µM (titrated, usually from 9.22 µM), inactives show top-dose activation, most hits filed as activators; Huh7 NPC1 promoter luciferase reporter, 24 h; also: % of control where 0% means no effect; nearly all actives have a fitted effect of over 60% in size
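Readout is luciferase luminescence, reflecting NPC1 promoter activation in stably transfected Huh7 cells after 24 h compound exposure at 37 °C in reduced-serum medium with 10% FBS.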
Rab9 promoter act – activators of Rab9 promoter | Huh7 Rab9 promoter-luciferase reporter, luminescence, 24 h | Potency, µM (series often up to 9.22 µM), without a hit: top-dose activation, negative = inhibition, hits mostly activators | hit rate 2.8% among 320,000 | AID 485297; also: % of control where 0% means no effect; nearly all actives have a fitted effect of over 60% in size
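Using Huh7 cells stably transfected with Rab9 promoter–luciferase, compounds were incubated 24 h at 37 °C, 5% CO2; luciferase luminescence was read 10 min after reagent addition.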
ELG1 genotox – inducers of genotoxicity in HEK293T ELG1-luciferase cells | HEK293T ELG1-luciferase reporter, luminescence, 16 h | Potency, µM (series often up to 46 µM), without a hit: top-dose activity change, positive = activation, actives largely listed as activators | hit rate 1.3% among 330,000; also: % of control where 0% means no effect; nearly all actives have a fitted effect of over 60% in size
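Cells (2,000/well) expressing the ELG1-luciferase fusion are dosed by pin tool and kept 16 hr at 37 °C, 5% CO2. Signal comes from ONE-Glo luciferase reagent after 30 min at room temperature.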
FLuc counter – inhibits or activates purified firefly luciferase, miR-21 counter-screen | P08659 | purified FLuc, Km substrates, luminescence inhibition | Potency, µM (highest dose often 57.5 µM), inactives show top-dose activity change, negative = inhibition, usual class: inhibitors | hit rate 6.9% among 360,000;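 also: plate controls were vehicle for no effect and reference inhibitor for full effect; nearly all actives have a fitted effect of over 55% in size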
Target sequence (P08659 whole entry, looked up): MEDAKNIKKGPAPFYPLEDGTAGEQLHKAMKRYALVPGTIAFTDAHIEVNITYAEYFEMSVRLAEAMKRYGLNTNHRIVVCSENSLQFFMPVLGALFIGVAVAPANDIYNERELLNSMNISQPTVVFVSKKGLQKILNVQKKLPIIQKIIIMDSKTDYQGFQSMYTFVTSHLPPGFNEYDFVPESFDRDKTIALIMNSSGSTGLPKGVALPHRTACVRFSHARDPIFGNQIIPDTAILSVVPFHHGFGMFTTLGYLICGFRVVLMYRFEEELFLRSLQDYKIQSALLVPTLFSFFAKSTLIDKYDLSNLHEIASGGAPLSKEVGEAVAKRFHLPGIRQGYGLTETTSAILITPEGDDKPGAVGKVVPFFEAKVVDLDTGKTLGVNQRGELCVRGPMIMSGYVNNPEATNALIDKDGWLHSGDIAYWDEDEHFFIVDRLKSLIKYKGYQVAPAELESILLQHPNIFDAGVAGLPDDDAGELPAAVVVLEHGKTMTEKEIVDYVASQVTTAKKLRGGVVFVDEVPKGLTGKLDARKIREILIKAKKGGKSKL
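Biochemical qHTS of compounds, final roughly 60 µM downward over six points, against 10 nM purified firefly luciferase using Km concentrations of substrates (10 uM D-luciferin, 10 uM ATP) in Tris acetate pH 7.5 buffer; luminescence output.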
* marks the source's active call; other numbers are inactive results; [ ] = another dose, or the depositor's remark. The list is not random: actives were taken first. Their share in the collection is about 7.3%. Calls follow the shape of the dose curve; as a rule, active = well fitted curve in the direction sought with a large enough effect; inconclusive = small, poorly fitted or top-dose-only effect, or another doubt; inactive = no such curve, though single readings can be large; an effect the other way counts as inactive or inconclusive. Potency is read from the fitted curve at half-maximal effect.

Screening CC(C)Oc1ccc(CNC(=O)CN2C(=O)CCn3nc(-c4cn(C)c5ccccc45)cc32)cc1 returned FLuc counter -16%.
`O=C(Nc1ccc(C(F)(F)F)cc1)c1ccc2nc[nH]c2c1` gave Luc counter 1%, SMN2 splice up -1%, NPC1 promoter act 18%, Rab9 promoter act 19%, ELG1 genotox -3% and FLuc counter inconclusive.
Screening CC(=O)c1c(C)[nH]c(C(=O)Nc2ccc(Cl)c(S(=O)(=O)N(C)C)c2)c1C returned Luc counter -1%, SMN2 splice up 11µM*, NPC1 promoter act 3.5µM*, Rab9 promoter act 3.2µM*, ELG1 genotox 18µM* and FLuc counter 17µM*.
CC1=Nn2c(nc3sc4c(c3c2=O)CCCC4)SC1 was read as Luc counter -26%, SMN2 splice up 10µM*, NPC1 promoter act 25%, Rab9 promoter act inconclusive, ELG1 genotox inconclusive and FLuc counter 21µM*.
FC(F)(F)c1cccc(-c2nc(-c3ccncc3)no2)c1 was read as NPC1 promoter act inconclusive, Rab9 promoter act inconclusive, ELG1 genotox 18% and FLuc counter 15µM*.
For Cc1c(C(=O)N2CCc3ccccc32)oc2c1C(=O)CC(C)(C)C2 the results were Luc counter 0%, SMN2 splice up 13µM*, NPC1 promoter act 24%, Rab9 promoter act inconclusive, ELG1 genotox 3.3µM* and FLuc counter 8.5µM*.
Screening O=C(/C=C/Nc1ccccc1O)c1ccco1 returned NPC1 promoter act 1%, Rab9 promoter act inconclusive, ELG1 genotox 21µM* and FLuc counter 2.4µM*.
Screening CC(C)OC(=O)COc1ccc(-c2ccccc2)cc1 returned Luc counter -4%, SMN2 splice up 7%, NPC1 promoter act 0%, Rab9 promoter act 2%, ELG1 genotox -5% and FLuc counter 12µM*.
Screening CCOC(=O)c1c(C)[nH]c(C)c1S(=O)(=O)N1CCCC(C(=O)N2CCN(c3cc(C)ccc3C)CC2)C1 (stereo unspecified) returned FLuc counter -12%.
`O=C(Nc1nc2ccccc2[nH]1)c1ccc(Br)o1` gave Luc counter -15%, SMN2 splice up 13µM*, NPC1 promoter act inconclusive, Rab9 promoter act inconclusive, ELG1 genotox inconclusive and FLuc counter 9.5µM*.
For Cc1cc(-n2c(C)nc3ccccc3c2=O)ccc1NC(=O)c1cccc([N+](=O)[O-])c1 the results were FLuc counter 0%.
Screening Cc1ccc(C(=O)N/C(=C/c2ccco2)C(=O)OCN2C(=O)c3ccccc3C2=O)cc1 returned Luc counter -4%, SMN2 splice up -1%[1.84 µM], NPC1 promoter act -2%, Rab9 promoter act -3%, ELG1 genotox 2% and FLuc counter 11µM*.
Cc1cccc(-n2ncc3c(N4CCCC4)ncnc32)c1 was read as Luc counter -7%, SMN2 splice up 1.6µM*, NPC1 promoter act 0.5µM*, Rab9 promoter act 0.63µM*, ELG1 genotox inconclusive and FLuc counter 0.95µM*.
For CCOc1ccc(CCNC(=O)c2cn(CC)c3ccc(S(=O)(=O)N4CCc5ccccc5C4)cc3c2=O)cc1OCC the results were SMN2 splice up 1% and FLuc counter -10%.
Screening CCCC(=O)N1c2nc(C(C)C)nn2C2(CCCCC2)[C@@H]2CCCC[C@@H]21 returned FLuc counter -8%.
For CCn1c(=O)cc(SCC(=O)N2CCN(C3CCCCC3)CC2)c2ccccc21 the results were Luc counter 4%, SMN2 splice up 10µM*, NPC1 promoter act -7%, Rab9 promoter act -11%, ELG1 genotox 15% and FLuc counter 3%.
CSc1nnc(NC(=O)c2ccc(C)c(S(=O)(=O)N3CCOCC3)c2)s1 was read as Luc counter -5%, SMN2 splice up 11µM*, NPC1 promoter act 26%, Rab9 promoter act 6%, ELG1 genotox inconclusive and FLuc counter inconclusive.
For Cc1cccc(C(=O)OCc2cc(=O)oc3c(C)c(C)ccc23)c1O the results were NPC1 promoter act inconclusive, Rab9 promoter act inconclusive, ELG1 genotox 9% and FLuc counter 1%.
For Cc1csc(NC(=O)c2cccc(C)c2C)n1 the results were NPC1 promoter act 3.2µM*, Rab9 promoter act 2.8µM*, ELG1 genotox inconclusive and FLuc counter 15µM*.
Screening O=C(Nc1ccc(N2CCOCC2)cc1)c1ccc2ncsc2c1 returned ELG1 genotox 19%.
CCOC(=O)CC(NC(=O)CCc1c(C)nc2c(c(C)nn2-c2ccc(C)c(C)c2)c1C)c1ccc(C)cc1 (stereo unspecified) was read as SMN2 splice up 7% and FLuc counter -6%.
For CCC(Cn1nnc2ccccc2c1=O)NC(=O)Nc1ccc(C)cc1C (stereo unspecified) the results were SMN2 splice up -1% and FLuc counter -3%.
For CCOC(=O)C1CCN(c2ccc(-c3cccs3)nn2)CC1 the results were NPC1 promoter act 22%, Rab9 promoter act 4%, ELG1 genotox inconclusive and FLuc counter 0.76µM*.
Clc1cccc(CSc2nnc(C3CCNCC3)o2)c1 was read as FLuc counter -6%.
CC(=Nc1cccc(O)c1)c1sc2ccccc2c1O was read as Luc counter -10%, SMN2 splice up 18µM*, NPC1 promoter act 29%, Rab9 promoter act inconclusive, ELG1 genotox 1.6µM* and FLuc counter 1.7µM*.
`CC(C)CNS(=O)(=O)c1cc(C(=O)O)c(Cl)cc1Cl` gave NPC1 promoter act -4%, Rab9 promoter act -2%, ELG1 genotox 2% and FLuc counter -1%.
Cc1cc(C)c2c(N)c(C(=O)NN)sc2n1 was read as NPC1 promoter act 1%, Rab9 promoter act -3%, ELG1 genotox 8% and FLuc counter -15%.
For N#Cc1c(NC(=O)C(F)(F)F)sc2c3c(=O)c4ccccc4c(=O)c=3oc3ccccc3c12 the results were Luc counter -2%[7.66 µM] and SMN2 splice up 3%[9.22 µM].
For CCc1c(C)sc2c1CCN(C(=O)Nc1ccccc1Cl)C2c1ccc(OC)cc1 (stereo unspecified) the results were FLuc counter -3%.
Screening COc1ccc(NC(=O)CCSc2ccc(C)cc2)cc1 returned Luc counter -1%, SMN2 splice up -5%, NPC1 promoter act -1%, Rab9 promoter act -5%, ELG1 genotox 0% and FLuc counter 3%.
Screening O=C(/C=C/c1ccc(Cl)cc1)Nc1ccc(N2CCCCC2)cc1 returned Luc counter 2%, SMN2 splice up -10%, NPC1 promoter act 3%, Rab9 promoter act -13%, ELG1 genotox 1% and FLuc counter -3%.
For O=c1c(/C=C(\O)c2ccc(F)cc2)nc2ccccc2n1-c1ccccc1 the results were Luc counter -2%, SMN2 splice up 1%, NPC1 promoter act 19%, Rab9 promoter act inconclusive, ELG1 genotox inconclusive and FLuc counter inconclusive.
